# Laboratory results reported in the supplement of paper PMC3334620.
# Over roughly 33,000 sequences, “E-score (-0.5 to 0.5)” has its median near -0.041; the highest 2% begin near 0.37. The full list was thinned out, with the highest values kept by preference.
# Target: T1, Ecm22 (UniProt Q05958)
# T1 sequence: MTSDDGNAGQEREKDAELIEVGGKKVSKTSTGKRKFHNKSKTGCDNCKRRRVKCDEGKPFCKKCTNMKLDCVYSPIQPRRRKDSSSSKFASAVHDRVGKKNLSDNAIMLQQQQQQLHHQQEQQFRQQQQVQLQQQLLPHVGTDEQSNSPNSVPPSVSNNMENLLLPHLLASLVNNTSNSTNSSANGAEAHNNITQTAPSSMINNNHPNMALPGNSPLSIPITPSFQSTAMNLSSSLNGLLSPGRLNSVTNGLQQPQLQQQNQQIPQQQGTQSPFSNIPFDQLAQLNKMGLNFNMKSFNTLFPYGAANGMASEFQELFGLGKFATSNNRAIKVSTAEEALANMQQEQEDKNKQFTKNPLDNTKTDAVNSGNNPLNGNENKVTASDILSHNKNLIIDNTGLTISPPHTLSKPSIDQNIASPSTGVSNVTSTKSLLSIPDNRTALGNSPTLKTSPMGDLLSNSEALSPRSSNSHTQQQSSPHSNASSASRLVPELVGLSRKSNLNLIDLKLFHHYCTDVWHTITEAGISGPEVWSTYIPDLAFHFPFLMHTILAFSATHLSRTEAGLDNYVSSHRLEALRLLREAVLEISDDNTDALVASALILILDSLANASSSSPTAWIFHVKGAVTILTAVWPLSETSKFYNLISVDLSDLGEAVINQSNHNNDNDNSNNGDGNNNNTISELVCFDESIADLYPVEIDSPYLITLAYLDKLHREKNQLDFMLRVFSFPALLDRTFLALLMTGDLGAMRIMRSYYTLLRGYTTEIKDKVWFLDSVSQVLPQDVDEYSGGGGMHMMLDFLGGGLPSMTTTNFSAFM
# Assay: PBM E-score (8-mer binding enrichment) (E-score (-0.5 to 0.5)); higher = stronger / more preferred TF binding
# Conditions: protein concentration: 200 nM; construct: GST-full length
# Description: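 Universal 'all 10-mer' protein binding microarrays (Agilent AMADID 015681) probed with GST-tagged S. cerevisiae TFs (full-length or DBD) made by in vitro transcription/translation (PURExpress), about 100-200 nM. Bound TF was detected with fluorescent anti-GST. Each ungapped 8-mer (which stands for itself and its reverse complement) is scored by the PBM enrichment score (E-score), a modified Wilcoxon-Mann-Whitney statistic from -0.5 to +0.5, computed with the Universal PBM Analysis Suite. Scale: above 0.35 generally sequence-specific binding.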
row,Sequence,PBM E-score
1,ATATACCG,0.21
2,ATACGACG,0.485
3,CGTATATA,0.444
4,ATCGACTG,0.076
5,CTGCCTCA,-0.257
6,CAGCTAGA,-0.0476
7,GCAACTGA,0.0723
8,CACGTATG,0.0729
9,AAGGAGGC,-0.319
10,CTGGGAAC,0.132
11,TCGTTTCA,0.396
12,ACAACGAG,0.288
13,AGGTATAA,0.211
14,CAGAATCG,0.17
15,AGCGACTA,0.161
16,ATACGACC,0.473
17,TAAACGAA,0.488
18,CGTACTAC,0.382
19,CTCACGAA,0.128
20,ACCGAATA,0.18
21,CGGGTACC,-0.134
22,GAACGAAA,0.43
23,GACTCGAA,-0.121

row,Sequence,PBM E-score
1,AGACAGAA,-0.0147
2,CTTAACGC,-0.0209
3,ACGACTCT,0.308
4,CCTTTCAA,-0.203
5,CTCGTACA,0.489
6,ACGAGTTG,0.371
7,ACTGCTAC,0.00971
8,AACATCGT,0.264
9,GGGGACCA,-0.259
10,GCTTCGCA,0.193
11,ATCGTACG,0.437
12,ATCAAGGG,-0.149
13,GAGCTTAA,0.0486
14,CCACCGGG,-0.108
15,CGTACGAA,0.448
16,ATGAGCGG,-0.0285
17,AGTACAAA,0.0199
18,AAACCACT,-0.153
19,CTGTACGC,0.314
20,AATATCTA,-0.0604
21,AGGAAACG,0.281
22,CTCCGTAC,0.386
23,ATCGTGCG,0.228

row,Sequence,PBM E-score
1,CAGATATC,-0.0887
2,TACCACGA,0.0887
3,TAGAACTA,-0.0234
4,CCGCTACG,0.339
5,AAGGAACT,-0.0399
6,ACCGTATA,0.459
7,GAATCGTA,0.38
8,AACGACAC,0.421
9,CGGTATAA,0.161
10,GGGAACCA,-0.215
11,AGCGACCT,0.0578
12,AGTTGAAC,0.0747
13,AGAAGACA,0.011
14,AGAGGCGA,-0.00468
15,AGGGTACA,-0.0565
16,GCTGTCTA,-0.0813
17,GCACGGGA,0.0895
18,GTTACACA,-0.0371
19,CTAGTTAA,-0.153
20,TCAAACGA,0.452
21,CAACGACA,0.346
22,AAAAACGA,0.323
23,CAGAACGA,0.379

row,Sequence,PBM E-score
1,AGCTGCGG,-0.00448
2,CGTATGGC,0.4
3,TGAGGTAA,-0.264
4,AGAACCCA,-0.131
5,CCTAAACC,-0.00691
6,CTTCGTGA,0.209
7,CGATCTAC,0.184
8,CTACGGAA,0.0649
9,AACCAAAG,-0.0743
10,GCCCAACC,0.0862
11,CATTGGCG,-0.239
12,CACGATAG,-0.065
13,CATATATC,0.0903
14,ACGACAGG,0.339
15,AAACGGGT,0.319
16,CCGTACGG,0.378
17,CTTCCGTA,0.319
18,CAGTCTAA,0.0425
19,GCAAACGA,0.433
20,CGCTCACC,0.112
21,AAGCTCGC,0.297
22,CCTCGCTC,0.372
23,GATTCGGA,0.171

row,Sequence,PBM E-score
1,CTTTTCCA,-0.271
2,CACGAAAA,0.153
3,CCCGTTTA,0.433
4,CGTATGTC,0.342
5,CCTCGCTA,0.215
6,ACGAACAA,0.38
7,ATTTCGTG,0.0706
8,GGGAACAA,0.143
9,GGGCCGTA,0.333
10,CTGCGAGC,0.0428
11,AGCTGAAA,-0.106
12,GGTTTATA,0.152
13,TACGATAA,0.408
14,AGCAGCCT,-0.102
15,AGTATATA,0.341
16,AGCAACAT,-0.112
17,CGTATGAC,0.407
18,AGTGTACG,0.389
19,CACGACTC,0.0577
